Bioassay records deposited in PubChem by Buhrlage Lab, Dana-Farber Cancer Institute and Novartis Institutes for BioMedical Research (Cambridge, Mass).
Most compounds without a hit are left out; they make up all but 14% or so of the library.
USP28 block = inhibitors of human USP28 deubiquitinase; Q96RU2; purified USP28, Ub-rhodamine cleavage fluorescence, 30 min; inhibition, % at 25 µM; hit rate 3% among 47,000; AID 1645857
USP10 inh = inhibitors of human USP10 deubiquitinase; purified USP10, Ub-rhodamine fluorescence, 60 min; Q14694; inhibition, % at 20 µM; hit rate 1.1% among 47,000
USP30 block = inhibitors of human USP30 deubiquitinase; purified USP30, Ub-rhodamine cleavage fluorescence; inhibition, % at 25 µM; hit rate 5.3% among 47,000; AID 1645860
USP8 block = blocks human USP8 ubiquitin-rhodamine cleavage; purified USP8, Ub-rhodamine cleavage fluorescence, 30 min; AID 1645853; hit rate 4.2% among 47,000; P40818; inhibition, % at 20 µM
USP17 block = blocks human USP17 ubiquitin-rhodamine cleavage | purified USP17, Ub-rhodamine cleavage fluorescence, 3 h | inhibition, % at 50 µM | hit rate 6.5% among 47,000
Target sequence (A8MUK1 whole entry, looked up): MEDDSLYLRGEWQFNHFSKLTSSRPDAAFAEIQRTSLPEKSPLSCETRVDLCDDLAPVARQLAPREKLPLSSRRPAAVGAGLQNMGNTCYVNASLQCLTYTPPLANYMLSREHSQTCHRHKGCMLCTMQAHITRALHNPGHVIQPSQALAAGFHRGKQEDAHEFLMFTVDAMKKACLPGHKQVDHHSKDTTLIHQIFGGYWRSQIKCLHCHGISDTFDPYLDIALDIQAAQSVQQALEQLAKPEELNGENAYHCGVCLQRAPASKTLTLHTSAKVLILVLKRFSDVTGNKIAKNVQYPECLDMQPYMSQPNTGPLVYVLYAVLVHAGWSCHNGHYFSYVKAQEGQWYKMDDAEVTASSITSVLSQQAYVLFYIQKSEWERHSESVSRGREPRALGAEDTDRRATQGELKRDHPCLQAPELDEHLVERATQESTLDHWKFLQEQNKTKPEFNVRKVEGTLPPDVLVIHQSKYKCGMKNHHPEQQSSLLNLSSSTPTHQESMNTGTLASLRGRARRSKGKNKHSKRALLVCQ
Active calls of the source: *; x = no result shown. Rule as the data show it: active = inhibition above about 30%; inactive = the rest.

SMILES	USP28 block	USP10 inh	USP30 block	USP8 block	USP17 block
Cc1noc(-c2ccc3nnc(CC(=O)Nc4ccc(F)c(C)c4)n3c2)n1	-14.1	-1.8	-35.6	-239.9	-9.0
Nc1c(-c2nc(-c3ccccc3)cs2)nnn1-c1ccccc1	x	1.4	x	2.9	7.6
Cc1ccc(N2CC(c3nnc(NC(=O)CCc4ccccc4)s3)CC2=O)cc1 (centres undefined)	14.9	25.9	29.0	55.8*	18.0
COc1ccccc1NC(=O)Nc1ccc2sc(NC(=O)C3CCCCC3)nc2c1	16.0	12.0	31.4*	9.5	-2.6
O=C1CCC[C@H]2[C@@H](C[C@@H](c3ccccc3F)N2C(=O)Cc2ccccn2)N1	-15.1	-1.2	-7.2	-8.4	-0.4
COc1cc(OC)cc(C(=O)Nc2cc(-c3cccnc3)no2)c1	12.2	0.0	16.5	12.7	8.0
CC[C@@H]1CC23OC(=O)C(=C2O)OC(=O)[C@]2(C)[C@H](CCCC[C@]3(C)C=C1C(=O)O)C(C)=C[C@@H]1C(O[C@@H]3O[C@H](C)[C@@H](OC(=O)c4c(C)cccc4OC)[C@H](O[C@H]4C[C@H](O)[C@H](OC)[C@@H](C)O4)[C@H]3O)[C@@H](O[C@@H]3O[C@@H](C)[C@H](OC)[C@@](C)(O)[C@H]3OC)CC[C@H]12 (some centres undefined)	2.4	3.0	-1.7	-5.9	-26.6
O=C(CCCn1c(=O)[nH]c2ccccc2c1=O)N1CCC(O)(c2ccc(Cl)cc2)CC1	-1.7	-3.7	-0.2	-9.9	-5.0
COc1ccc2occ(CC(=O)Nc3nnc(SC)s3)c2c1	2.5	-4.3	-56.0	-0.2	32.9*
O=C(c1ccccc1F)N1CCC(c2[nH]nc3nccnc23)CC1	18.6	4.2	35.4*	0.7	17.3
COc1ccc2c(c1)CCc1c-2n[nH]c1C(=O)Nc1cc(C)on1	34.1*	22.5	54.7*	2.5	32.9*
Cc1cncc(C(=O)N2CCC3(CC2)CO[C@@H]2c4cc(Cl)ccc4OC(C)(C)[C@H]2C3)c1	-10.6	-3.8	-15.4	-19.0	-16.8
CNC(=O)c1cnn2c(C3CCCN(Cc4cccnc4)C3)ccnc12 (centres undefined)	5.2	1.4	12.1	10.5	0.0
Cc1ccc2c(c1)N(Cc1ccc(Cl)cc1)C(=O)CCS2	27.3	6.5	30.4*	10.7	23.7
NS(=O)(=O)c1cccc(NS(=O)(=O)c2ccc(/C=C/C(=O)OCC(=O)c3ccc(Br)cc3)cc2)c1	58.9*	41.2*	18.0	5.8	15.4
CCc1noc(-c2cc(=O)n(CC(=O)Nc3ccccc3)c3ccccc23)n1	-4.3	11.6	1.8	5.0	-6.8
O=c1cc(CNc2ccc(Br)cc2)nc2nc(-c3ccccc3)[nH]n12	41.5*	-8.4	31.6*	45.3*	81.9*
CCN(c1ccc(OC)cc1)S(=O)(=O)N1CCCC(C(=O)NCc2ccc(Cl)cc2)C1 (centres undefined)	0.0	-3.3	-4.3	-8.2	-8.1
COc1ccc2[nH]c3c(c2c1)CCN1C(=O)N(c2ccccc2C(=O)NCc2ccc4c(c2)OCO4)C(=O)[C@]31C	8.3	1.5	2.3	-22.4	29.4
COc1ccc(CNc2nn3c(-c4cncc(OC)c4)cnc3s2)cc1	47.6*	4.3	100.4*	6.1	-1.2
Cc1noc(-c2cc(=O)n(CC(=O)Nc3ccccc3)c3ccccc23)n1	x	8.9	x	-0.5	41.8*
O=C(/C=C/c1ccc(Cl)c(Cl)c1)NCc1ccncc1	-3.2	-4.5	-17.1	-39.3	-16.7
Cn1ncc2c(NCc3ccccc3)nc(N3CCCCC3)nc21	3.5	10.8	-12.4	-11.2	-5.8
CC(C)C(NC(=O)c1ccc(C(C)(C)C)cc1)C(=O)OCc1cc(=O)oc2ccc3ccccc3c12 (centres undefined)	x	-2.6	x	-16.2	-21.7
COc1ccc(-n2cc(C(=O)NCc3ccc4c(c3)OCO4)c3ccccc3c2=O)cc1	25.8	22.0	53.5*	7.5	-0.4
SMILES	USP28 block	USP10 inh	USP30 block	USP8 block	USP17 block
CC(CCc1ccccc1)NC(=O)COc1ccccc1-c1nnc(-c2ccccc2)o1 (centres undefined)	6.2	11.2	41.1*	1.0	31.2*
CC(=O)NCCC(=O)N(c1ccc(Oc2ccccc2)cc1)c1nc2ccccc2s1	-3.5	0.8	-11.9	2.6	6.7
O=C(Cn1cnc(-c2noc(-c3ccncc3)n2)c1)N1CCN(c2ccccc2F)CC1	4.8	-1.2	52.3*	11.5	11.2
Cc1cccc(CNC(=O)CCc2c(C)nn(-c3cc(N4CCCC4)ncn3)c2C)c1	-5.3	-4.3	-30.9	-11.4	-8.1
Cc1ccc(C)c(NC(=O)Cn2cc(C(=O)C3CC3)c3ccccc32)c1	57.0*	45.6*	75.8*	92.9*	62.4*
CN(C)c1cccc(C2CN(C(=O)c3n[nH]c4c3CCC4)CCO2)n1 (centres undefined)	1.4	0.3	9.7	5.6	1.2
CNC(=O)C(C)C1C(=O)/C(=C(O)/C=C/C(C)=C/C(C)C2OC3(C)OC(C=CC34CO4)C2C)C(=O)N1C1CCC(O)C(C)O1 (centres undefined)	-19.3	-4.9	-60.4	-89.5	-47.0
O=C(NCc1ccncc1)C1CCN(c2cncnc2N2CCCCC2)CC1	51.5*	-1.0	-42.2	-14.6	-12.2
COc1ccc(CNC(=O)c2ccc(-c3csc(C)n3)cc2)cc1	4.0	12.0	5.9	0.0	8.3
COc1ccccc1N(C(=O)Nc1ccccc1)C1=NCCC1	45.9*	6.4	14.8	8.3	11.6
COc1cccc(NC(=O)Cn2cc(C(=O)C3CC3)c3ccccc32)c1	11.6	2.7	69.2*	25.2	53.1*
COc1cc(Cl)ccc1Nc1ncc(C(=O)Nc2cc(OC)c(OC)c(OC)c2)c2ccccc12	-1.1	5.4	-3.9	33.2*	93.8*
Cc1nc2cc(-c3noc(-c4cccc5[nH]ccc45)n3)ccc2o1	42.0*	3.0	5.1	55.0*	36.4*
Cc1ccccc1CNC(=O)C1CCN(c2ccncc2)CC1	-5.7	-0.1	-19.0	-13.3	-6.1
CN1C(=O)N(CC(=O)Nc2c(Cl)cccc2Cl)C(=O)C12CCCCC2	9.4	-2.4	25.0	16.7	12.1
COc1cccc(-c2nc(-c3ccc(C(F)(F)F)cc3)no2)c1	11.0	-0.2	20.4	7.6	7.5
CC(C)Cn1c(N2CCNCC2)nc2c1c(=O)[nH]c(=O)n2C	14.0	1.6	46.7*	3.7	10.1
COc1ccc(CCNC(=O)CCn2c(=O)c3ccccc3n(Cc3ccc(F)cc3)c2=O)cc1OC	31.1*	11.8	42.9*	19.8	45.7*
Cc1cccc(NCc2cc(=O)n3cc(C)ccc3n2)c1	25.9	-0.8	7.5	11.9	46.3*
COc1cc2c(cc1OC)-c1cc(-c3cc(OC)c(OC)c(OC)c3)cn1CC2	-24.8	-3.5	-140.5	35.9*	-3.1
CC(=O)N1CCN(c2nc3c(s2)CC(C(=O)NCc2cccnc2)CC3)CC1 (centres undefined)	-9.8	-4.6	-17.2	-11.4	-7.7
